For assay [1], the system named is MCC-13. Put plainly: qHTS assay to identify novel small-molecules to repurpose for Merkel cell carcinoma treatment (AID 1296009). Further: nearly all actives have a fitted effect of over 60% in size. Conditions: MCC and control cell lines, CellTiter-Glo viability, 72 h; series mostly up to 46 µM. In outline: (§1)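 Luminescence from CellTiter-Glo, read 10 min after addition at room temperature, reported viability following a 72 hr, 37 degree celsius treatment with NPC or MIPE compounds in titration; values normalized to plate controls.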
(In general: Quantitative high-throughput screening tests each substance at several concentrations.)

Assay [2] relates to MCC-26. The assay is described as above. Conditions: MCC and control cell lines, CellTiter-Glo viability, 72 h; series mostly up to 46 µM. In short, it runs like this:
as §1
In general terms: ATP-based viability assays read luminescence as a measure of living cells.

The subject of assay [3] is MKL-1. The description is as above. Conditions: MCC and control cell lines, CellTiter-Glo viability, 72 h; series mostly up to 46 µM. In outline: as §1
Assay [4] deals with MKL-2. The assay is described as above. Particulars: MCC and control cell lines, CellTiter-Glo viability, 72 h; series mostly up to 46 µM. In outline:
as §1

The test system of assay [5] is UISO. Described as above. Conditions: MCC and control cell lines, CellTiter-Glo viability, 72 h; series mostly up to 46 µM. In outline: as §1
In assay [6] the test system is WaGa. Described as above. Conditions: MCC and control cell lines, CellTiter-Glo viability, 72 h; series mostly up to 46 µM. In outline:
as §1

Assay [7] deals with CAOV3. Nature of the assay: Primary qHTS to identify gynecologic anti-cancer compounds using libraries of approved drugs and bioactive compounds (AID 1345084). Further: nearly all actives have a fitted effect of over 55% in size. Conditions: Gynecologic cancer cell panel viability, ATPlite luminescence, 48 h; series mostly up to 57.5 µM. In short, it runs like this: (§2)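 48 h compound exposure at 37 C, 5% CO2; five-point qHTS. ATPlite luminescence readout of cell ATP.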

For assay [8], the system named is CASKI. Described as above. Conditions: Gynecologic cancer cell panel viability, ATPlite luminescence, 48 h; series mostly up to 57.5 µM. In outline:
as §2

In assay [9] the test system is Es-2. The assay is described as above. Particulars: Gynecologic cancer cell panel viability, ATPlite luminescence, 48 h; series mostly up to 57.5 µM. In outline: as §2
In assay [10] the test system is HeLa. Described as above. Conditions: Gynecologic cancer cell panel viability, ATPlite luminescence, 48 h; series mostly up to 57.5 µM. In short, it runs like this:
as §2

The subject of assay [11] is Hek293T. Described as above. Particulars: Gynecologic cancer cell panel viability, ATPlite luminescence, 48 h, control line for the selectivity index; series mostly up to 57.5 µM. In short, it runs like this: as §2
Assay [12] deals with JEG-3. The description is as above. Conditions: Gynecologic cancer cell panel viability, ATPlite luminescence, 48 h; series mostly up to 57.5 µM. In outline: as §2
For assay [13], the system named is PA-1. Described as above. Particulars: Gynecologic cancer cell panel viability, ATPlite luminescence, 48 h; series mostly up to 57.5 µM. In short, it runs like this: as §2
For assay [14], the system named is Tov-21-G. Described as above. Particulars: Gynecologic cancer cell panel viability, ATPlite luminescence, 48 h; series mostly up to 57.5 µM. In outline: as §2
Assay [15] is described as follows: Drug repurposing screens with cells derived from glioblastoma tumor samples (AID 1345199). Further: nearly all actives have a fitted effect of over 40% in size. Particulars: GBM patient neurospheres viability, ATP luminescence, 48 h. In short, it runs like this: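 Primary testing used CD133+ neurospheres from four GBM patients, seven concentrations, 48 h exposure and ATP-based viability; confirmation added three slower-growing patient lines.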

Assay [16] concerns C33A. Put plainly: Primary qHTS to identify gynecologic anti-cancer compounds using libraries of approved drugs and bioactive compounds (AID 1345084). Further: nearly all actives have a fitted effect of over 55% in size. Conditions: Gynecologic cancer cell panel viability, ATPlite luminescence, 48 h; series mostly up to 57.5 µM. In short, it runs like this: as §2
For assay [17], the system named is OV90. Described as above. Particulars: Gynecologic cancer cell panel viability, ATPlite luminescence, 48 h; series mostly up to 57.5 µM. In outline:
as §2

The subject of assay [18] is SKOV3. Described as above. Conditions: Gynecologic cancer cell panel viability, ATPlite luminescence, 48 h; series mostly up to 57.5 µM. In short, it runs like this:
as §2

For assay [19], the system named is Tov112D. The assay is described as above. Particulars: Gynecologic cancer cell panel viability, ATPlite luminescence, 48 h; series mostly up to 57.5 µM. In outline: as §2
Setting [20] is: at 108 µM (top of the series), tumour line B.
The mark [21] stands for this setting: at 108 µM (top of the series), tumour line D.
The mark [22] stands for this setting: at 45.9 µM (top of the series), tumour line B.
The mark [23] stands for this setting: at 45.9 µM (top of the series), tumour line D.
Where [24] appears, read: at 46 µM (top of the series), tumour line A.
Where [25] appears, read: at 21.2 µM (top of the series), tumour line B.
Setting [26] is: at 21.2 µM (top of the series), tumour line D.
Setting [27] is: at 21.3 µM (top of the series), tumour line A.

Molecules are shown by their SMILES. Inconclusive results are not listed. Values without a mark were called inactive. Calls of active or inactive are those of the source. The call rests on the fitted dose curve; in most records, active means well fitted curve in the direction sought with a large enough effect; inconclusive means small, poorly fitted or top-dose-only effect, or another doubt; inactive means no such curve, though single readings can be large; an effect the other way counts as inactive or inconclusive.
On the % scale 0 is the no-effect control and ±100 the full control effect; potency means the concentration at half of the fitted maximal effect.

As to `COc1cc(CC(C)N)cc(OC)c1OC` (stereo unspecified), the compound was called inactive in assay [1], in assay [7], in assay [8], in assay [11] and in assay [12]. Besides, the Potency entry in assay [2], in [3], in assay [4], in assay [5] and in assay [6] was “inactive” throughout. The Potency in assay [9] is 15.8 µM (active); in assay [10], 1.58 µM (active); in [13] it was 2.51 µM (active); in [14] it was 0.708 µM (active). Further, the activity, negative = cell killing in assay [15] (setting [20]) was -12%; in [15] (setting [21]), -16.2%.
With `NC(=O)c1cc([N+](=O)[O-])cc([N+](=O)[O-])c1`, the outcome in assay [1], in [7], in [8], in assay [11] and in assay [18] was inactive. In addition, the Potency result in assay [2], in [3], in assay [4], in assay [5], in [6] and in assay [16] was “inactive” each time. Besides, the Potency result in assay [9], in [10], in assay [17], in assay [13], in assay [14] and in assay [19] was “inactive” throughout. The values for the activity, negative = cell killing in assay [15] (setting [22]) and in assay [15] (setting [23]) were -14% and -22.7%, respectively.
Consider `C[C@@H]1CC2=CC(=O)CC[C@@H]2[C@H]2CC[C@@]3(C)[C@@H](CC[C@]3(C)O)[C@@H]21`, for which the compound was classed as inactive in assay [1], in assay [7], in assay [8], in [11], in assay [12] and in assay [18]. Moreover, the Potency entry in assay [2], in assay [3], in assay [4], in assay [5], in [6] and in assay [16] was “inactive” throughout. Moreover, the Potency entry in [9], in assay [10], in assay [13], in assay [14] and in assay [19] was “inactive” throughout.
As to `NC(=O)CS(=O)C(c1ccccc1)c1ccccc1` (stereo unspecified), the call in assay [1], in assay [7], in assay [8], in assay [11], in [12] and in [18] was inactive. For the same compound, the Potency result in [2], in [3], in assay [4], in assay [5], in [6] and in assay [16] was “inactive” each time. Also, the Potency entry in [9], in [10], in [13], in assay [14] and in assay [19] was “inactive” each time. Further, the figures for the activity, negative = cell killing in assay [15] (setting [22]), in [15] (setting [23]) and in [15] (setting [24]) were -12.2%, -18.4% and -9.02%, respectively.
As for `CC(C)(C)NCC(O)c1ccccc1Cl` (stereo unspecified), the compound was classed as inactive in assay [1], in [7], in assay [8], in assay [11], in [12] and in [18]. Besides, the Potency result in assay [2], in assay [3], in assay [4], in [5], in assay [6] and in assay [16] was “inactive” each time. The Potency result in [9], in assay [10], in assay [13], in assay [14] and in [19] was “inactive” in each case. Moreover, the activity, negative = cell killing was -9.73% in [15] (setting [22]) and -4.92% in [15] (setting [23]).
`CC(C(=O)c1ccccc1)N(C)C` (stereo unspecified): the compound was called inactive in assay [1], in assay [7], in [8], in [12] and in [18]. Moreover, the Potency entry in assay [2], in assay [3], in assay [4], in assay [5], in assay [6] and in assay [9] was “inactive” in each case. Besides, the Potency result in assay [10], in [17], in [13], in [14] and in [19] was “inactive” throughout.
As to `C[C@H](N)C(=O)c1ccccc1`, the outcome in assay [1], in assay [7], in assay [8], in assay [11], in [12] and in assay [18] was inactive. The Potency result in assay [2], in assay [3], in assay [4], in [5], in [6] and in [16] was “inactive” each time. Moreover, the Potency entry in [9], in [13], in assay [14] and in [19] was “inactive” throughout. In addition, the activity, negative = cell killing is -11.6% in assay [15] (setting [22]), -9.76% in [15] (setting [23]), -16.2% in assay [15] (setting [20]) and -20.3% in assay [15] (setting [21]).
Consider `COP(=S)(OC)Oc1ccc(SC)c(C)c1`, for which the outcome in [1], in [7], in [8], in assay [11], in assay [12] and in assay [18] was inactive. In addition, the Potency result in assay [2], in [3], in assay [4], in assay [5], in assay [6] and in [16] was “inactive” each time. In addition, the Potency entry in assay [9], in assay [10], in [17], in assay [14] and in assay [19] was “inactive” in each case. Also, the activity, negative = cell killing in [15] (setting [22]) was -12.6%; in assay [15] (setting [23]), -10.9%; in assay [15] (setting [24]), -25.3%.
Consider `CN1CCC(O)(c2ccc(F)cc2)C(C(=O)c2ccc(F)cc2)C1` (stereo unspecified), for which the call in [1], in assay [7], in assay [8], in assay [11], in [12] and in assay [18] was inactive. Besides, the Potency entry in [2], in assay [3], in assay [5], in assay [6], in assay [16] and in [9] was “inactive” each time. Besides, the Potency result in [10], in assay [17], in assay [13], in [14] and in assay [19] was “inactive” throughout. For the same compound, the Potency in assay [15] (tumour line A) was 12.6 µM (active); in assay [15] (tumour line B) it was 28.2 µM (active).
Take `Cc1nnc2n1-c1ccc(Cl)cc1C(c1ccccc1)=NC2`: the activity, negative = cell killing in [15] (setting [23]) is 7.45%.
As to `O=C1OC(CCN2CCCCC2)OC1(c1ccccc1)c1ccccc1` (stereo unspecified), the Potency entry in [2], in [16], in [9], in assay [10], in [17] and in assay [13] was “inactive” each time. Besides, the Potency result in assay [14] and in assay [19] was “inactive” each time. The Potency in assay [3] is 21.1 µM (active); in assay [4], 6.68 µM (active). Besides, the result in assay [7], in assay [8], in assay [11], in [12] and in assay [18] was inactive.
As for `O=C1c2ccccc2C(=O)C1C(=O)C(c1ccccc1)c1ccccc1`, the outcome in [1], in assay [7], in assay [8], in assay [11], in assay [12] and in assay [18] was inactive. Further, the Potency result in [2], in assay [5], in [16], in [9], in assay [10] and in assay [17] was “inactive” each time. Further, the Potency result in [13], in assay [14] and in assay [19] was “inactive” in each case. In addition, the Potency in [6] was 23.7 µM (active). Moreover, the activity, negative = cell killing was -21.4% in assay [15] (setting [22]); -28.8% in assay [15] (setting [23]); -53.7% in [15] (setting [24]); -30.6% in assay [15] (at 46.1 µM (top of the series), tumour line C).
With `C[C@@H](N)[C@@H](O)c1ccccc1`, the Potency result in assay [16], in assay [9], in assay [10], in assay [17], in [13] and in assay [14] was “inactive” each time. In addition, the Potency entry in assay [19] was “inactive”. In addition, the outcome in assay [7], in [8], in [11], in [12] and in assay [18] was inactive. For the same compound, the activity, negative = cell killing in assay [15] (setting [25]) is -14.5%; in [15] (setting [26]), 16.2%; in [15] (setting [27]), -20.6%.
For `CC(=O)OCC1=C(C(=O)O)N2C(=O)[C@@H](N)[C@H]2SC1`, the call in assay [1], in assay [7], in assay [8], in assay [11], in assay [12] and in assay [18] was inactive. The Potency result in [2], in assay [3], in [5], in assay [16], in [9] and in assay [10] was “inactive” throughout. Besides, the Potency entry in assay [17], in assay [13], in assay [14] and in [19] was “inactive” throughout. Also, the values for the activity, negative = cell killing in assay [15] (setting [25]), in assay [15] (setting [26]) and in [15] (setting [27]) were -6.05%, -13.7% and -21.2%, respectively.

The record behind these values is PubChem BioAssay (NCATS).
